Values joined by “and” are separate entries in the source; they are usually repeats but may differ in a detail not shown here. Equal entries are not always repeated. Results filed as inconclusive are left out. The source holds several records for some structures; these can differ, active in one and inactive in another. Active and inactive are the calls of the source. How the source made its calls, unless noted: active means hit-call score of the fitted dose curve at least 0.9, where 1 is the maximum; inactive means score below 0.9.
How the values were obtained:
[1] = biological target: Retinoic acid receptor RXR-alpha (Homo sapiens) (UniProt P19793); assay: ATG_RXRa_TRANS: Attagene TRANS-FACTORIAL HepG2 Assay for human Retinoid X Receptor alpha (RXRa) (AID 2283012; active means hit-call score of the fitted dose curve at least 0.9, where 1 is the maximum)
Procedure, shortened: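 HepG2 cells transiently transfected with multiplexed GAL4-UAS reporter units and chimeric NR-GAL4 fusions, dosed 24 h. Reporter mRNA measured by RT-PCR, FAM labelling, HpaI digestion and capillary electrophoresis; gain-of-signal fitted relative to DMSO baseline.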

[2] = biological target: human Retinoid X Receptor beta (RXRb), RXRB (gene 6257) (UniProt P28702); assay: ATG_RXRb_TRANS: Attagene TRANS-FACTORIAL HepG2 Assay for human Retinoid X Receptor beta (RXRb) (AID 2283013; active means hit-call score of the fitted dose curve at least 0.9, where 1 is the maximum)
Procedure, shortened: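 HepG2 cells transiently transfected with multiplexed reporter units driven by GAL4-UAS and exogenous chimeric NR-Gal4 proteins; treated 24 h. Reporter mRNA measured by RT-PCR, 6-FAM labelling and capillary electrophoresis; gain-of-signal fitted versus DMSO baseline.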

[3] = read-out: E-selectin (Homo sapiens) (UniProt P16581); assay: BSK_3C_Eselectin: BioMAP Diversity Plus: 3C Assay for Eselectin Biomarker Activity (AID 2283015); conditions: primary human endothelial cells (HUVEC); actives raise or lower the signal
Procedure, shortened: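 E-selectin ELISA readout, fitted bidirectionally relative to DMSO, taken 24 h post-dosing in HUVEC cultures of the 3C system. Overt cytotoxicity tracked with sulforhodamine B staining of parallel wells.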

[4] = read-out: Interleukin-1 alpha (IL1a), IL1A (gene 3552); assay: BSK_BE3C_IL1a: BioMAP Diversity Plus: BE3C Assay for Interleukin-1 alpha (IL1a) Biomarker Activity (AID 2283016); conditions: primary human bronchial epithelial cells; actives raise or lower the signal
Procedure, shortened: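 Human primary bronchial epithelial cells (BE3C system) were dosed with compound and IL-1a measured by ELISA 24 h later. Activity was fitted bidirectionally against DMSO baseline; cytotoxicity was tracked in parallel cultures by SRB total-protein staining.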

[5] = read-out: Monocyte Chemoattractant Protein-1 (MCP1), CCL2 (gene 6347); assay: BSK_3C_MCP1: BioMAP Diversity Plus: 3C Assay for Monocyte Chemoattractant Protein-1 (MCP1) Biomarker Activity (AID 2283017); conditions: primary human endothelial cells (HUVEC); actives raise or lower the signal
Procedure, shortened: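 MCP-1 was measured by ELISA 24 h after dosing in primary HUVEC 3C cultures and fitted in both directions relative to DMSO; cytotoxicity was checked by SRB total-protein staining in parallel wells.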

[6] = read-out: Monocyte Chemoattractant Protein-1 (MCP1), CCL2 (gene 6347); assay: BSK_4H_MCP1: BioMAP Diversity Plus: 4H Assay for Monocyte Chemoattractant Protein-1 (MCP1) Biomarker Activity (AID 2283018); conditions: primary human endothelial cells (HUVEC); actives raise or lower the signal
Procedure, shortened: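 Human umbilical vein endothelial cells (4H system) dosed with chemical; MCP-1 measured by ELISA 24 h after dosing. Bidirectional curve fitting against DMSO negative control as baseline; parallel SRB total-protein staining tracks overt cytotoxicity.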

[7] = read-out: Human Leukocyte Antigen - DR isotype (HLADR), HLA-DRA (gene 3122); assay: BSK_3C_HLADR: BioMAP Diversity Plus: 3C Assay for Human Leukocyte Antigen - DR isotype (HLADR) Biomarker Activity (AID 2283019); conditions: primary human endothelial cells (HUVEC); actives raise or lower the signal
Procedure, shortened: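 Bidirectional fitting against DMSO was applied to the HLA-DR ELISA signal from human umbilical vein endothelial cells, 24 h post-dose. Cytotoxicity came from parallel SRB total-protein staining; 3C proliferation was counted by SRB at 48 h.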

[8] = read-out: Interleukin-8 (IL8), CXCL8 (gene 3576); assay: BSK_3C_IL8: BioMAP Diversity Plus: 3C Assay for Interleukin-8 (IL8) Biomarker Activity (AID 2283020); conditions: primary human endothelial cells (HUVEC); actives raise or lower the signal
Procedure, shortened: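 Primary human umbilical vein endothelial cells (3C system) were exposed to test chemical for 24 h, then IL-8 was quantified by ELISA. Responses were fitted bidirectionally against DMSO vehicle as baseline.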

[9] = read-out: Monokine induced gamma interferon (MIG), CXCL9 (gene 4283); assay: BSK_3C_MIG: BioMAP Diversity Plus: 3C Assay for Monokine induced gamma interferon (MIG) Biomarker Activity (AID 2283021); conditions: primary human endothelial cells (HUVEC); actives raise or lower the signal;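 on AC50: MIG protein level measured by immunoassay in the treated endothelial cultures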
Procedure, shortened: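 Primary human umbilical vein endothelial cells in the 3C system were exposed to chemical for 24 h, after which MIG was quantified by ELISA. Activity was fitted bidirectionally against DMSO as negative control and baseline.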

[10] = biological target: human Vitamin D Receptor (VDR), VDR (gene 7421) (UniProt P11473); assay: ATG_VDR_TRANS: Attagene TRANS-FACTORIAL HepG2 Assay for human Vitamin D Receptor (VDR) (AID 2283022; active means hit-call score of the fitted dose curve at least 0.9, where 1 is the maximum)
Procedure, shortened: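 Transactivation by an exogenous VDR-Gal4 chimera in transiently transfected HepG2 cells was measured as reporter transcript level 24 hours after chemical treatment. RT-PCR products were analysed by capillary electrophoresis and fitted in the positive direction relative to DMSO.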

[11] = read-out: Matrix Metallopeptidase 1 (MMP1), MMP1 (gene 4312); assay: BSK_BE3C_MMP1: BioMAP Diversity Plus: BE3C Assay for Matrix Metallopeptidase 1 (MMP1) Biomarker Activity (AID 2283024); conditions: primary human bronchial epithelial cells; actives raise or lower the signal
Procedure, shortened: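 Primary human bronchial epithelial cells were dosed with test chemicals, and MMP1 levels were measured by ELISA 24 h later. Data were fitted bidirectionally against DMSO as the negative control and activity baseline.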

[12] = BSK_3C_Vis: BioMAP Diversity Plus: 3C Assay for Morphology Visualization (AID 2283025); conditions: primary human endothelial cells (HUVEC);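 further: fitted both ways so gain or loss versus DMSO counts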
Procedure, shortened: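 Human umbilical vein endothelial cells in the 3C system were imaged by light microscopy 24 h after chemical dosing to record cell morphology. Activity was fitted bidirectionally against DMSO as negative control and baseline; the endpoint serves as a background control.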

[13] = read-out: Pselectin, SELP (gene 6403); assay: BSK_4H_Pselectin: BioMAP Diversity Plus: 4H Assay for Pselectin Biomarker Activity (AID 2283026); conditions: primary human endothelial cells (HUVEC); actives raise or lower the signal
Procedure, shortened: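 Primary human umbilical vein endothelial cells were exposed to test chemical for 24 h, then cell-surface P-selectin was quantified by ELISA. Activity was fitted bidirectionally against DMSO as negative control and baseline.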

[14] = BSK_4H_SRB: Viability Assessment in the BioMAP Diversity Plus: 4H Assay (AID 2283027); conditions: primary human endothelial cells (HUVEC);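 further: cells exposed to compound for 24 h before staining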;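 on AC50: curves fitted both ways versus DMSO so AC50 may be loss or gain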
Procedure, shortened: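 Absorbance at 560 nm of SRB-stained total protein served as the viability read-out in confluent primary human umbilical vein endothelium 24 h after chemical treatment. Curves were fitted bidirectionally against DMSO as negative control.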

[15] = BSK_BE3C_SRB: Viability Assessment in the BioMAP Diversity Plus: BE3C Assay (AID 2283028); conditions: primary human bronchial epithelial cells;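 on AC50: fitted both ways so AC50 may mark signal gain or loss versus DMSO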
Procedure, shortened: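 Cytotoxicity read-out: SRB (0.1%) staining of TCA-fixed (10%) human lung bronchial epithelial cells, absorbance 560 nm, 24 h post-dosing. Curves fitted both directions relative to DMSO.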

[16] = read-out: Thrombomodulin, THBD (gene 7056); assay: BSK_3C_Thrombomodulin: BioMAP Diversity Plus: 3C Assay for Thrombomodulin Biomarker Activity (AID 2283029); conditions: primary human endothelial cells (HUVEC); actives raise or lower the signal
Procedure, shortened: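 Primary human umbilical vein endothelial cells (3C system) were exposed to chemical for 24 h, then thrombomodulin levels were measured by ELISA. Activity was fitted bidirectionally against the DMSO negative control as baseline.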

[17] = read-out: Urokinase-type plasminogen activator receptor (uPAR), PLAUR (gene 5329); assay: BSK_4H_uPAR: BioMAP Diversity Plus: 4H Assay for Urokinase-type plasminogen activator receptor (uPAR) Biomarker Activity (AID 2283030); conditions: primary human endothelial cells (HUVEC); actives raise or lower the signal
Procedure, shortened: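 uPAR level read by ELISA on HUVEC cultures (BioMAP 4H) 24 h post-dosing, analyzed for gain or loss relative to DMSO. Parallel SRB staining assessed overt cytotoxicity.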

[18] = BSK_3C_SRB: Viability Assessment in the BioMAP Diversity Plus: 3C Assay (AID 2283023); conditions: primary human endothelial cells (HUVEC);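 further: fitted both ways against DMSO so a hit may be signal rise or drop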
Procedure, shortened: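 Cytotoxicity readout in parallel HUVEC 3C cultures: after 24 h compound exposure, cells fixed with 10% TCA, stained with 0.1% SRB and read at 560 nm. Gain or loss relative to DMSO fitted.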

[19] = read-out: Vascular endothelial growth factor receptor 2 (Homo sapiens) (UniProt P35968); assay: BSK_4H_VEGFRII: BioMAP Diversity Plus: 4H Assay for Vascular endothelial growth factor receptor 2 (VEGFR2) Biomarker Activity (AID 2283031); conditions: primary human endothelial cells (HUVEC); actives raise or lower the signal
Procedure, shortened: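 Measured by ELISA after 24 h of compound treatment: VEGFR2 on primary human umbilical vein endothelial cells, fitted in both directions relative to DMSO. Parallel cultures received SRB staining (560 nm) for overt cytotoxicity.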

Measured: AC50

human Vitamin D Receptor (VDR), VDR (gene 7421), sequence (P11473 whole entry, looked up, the tested form may be a part): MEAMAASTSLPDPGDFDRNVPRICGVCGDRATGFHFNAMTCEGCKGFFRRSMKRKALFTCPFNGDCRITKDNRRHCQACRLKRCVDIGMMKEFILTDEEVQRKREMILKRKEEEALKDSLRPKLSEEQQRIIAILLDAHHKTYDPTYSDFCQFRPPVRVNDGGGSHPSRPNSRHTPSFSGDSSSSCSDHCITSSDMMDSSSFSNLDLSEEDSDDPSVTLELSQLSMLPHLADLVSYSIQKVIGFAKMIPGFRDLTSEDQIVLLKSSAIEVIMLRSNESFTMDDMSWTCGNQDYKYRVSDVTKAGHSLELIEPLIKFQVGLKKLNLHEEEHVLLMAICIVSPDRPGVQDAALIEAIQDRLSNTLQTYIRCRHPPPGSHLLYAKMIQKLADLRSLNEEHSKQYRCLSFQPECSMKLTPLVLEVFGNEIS
E-selectin (Homo sapiens), sequence (P16581 whole entry, looked up): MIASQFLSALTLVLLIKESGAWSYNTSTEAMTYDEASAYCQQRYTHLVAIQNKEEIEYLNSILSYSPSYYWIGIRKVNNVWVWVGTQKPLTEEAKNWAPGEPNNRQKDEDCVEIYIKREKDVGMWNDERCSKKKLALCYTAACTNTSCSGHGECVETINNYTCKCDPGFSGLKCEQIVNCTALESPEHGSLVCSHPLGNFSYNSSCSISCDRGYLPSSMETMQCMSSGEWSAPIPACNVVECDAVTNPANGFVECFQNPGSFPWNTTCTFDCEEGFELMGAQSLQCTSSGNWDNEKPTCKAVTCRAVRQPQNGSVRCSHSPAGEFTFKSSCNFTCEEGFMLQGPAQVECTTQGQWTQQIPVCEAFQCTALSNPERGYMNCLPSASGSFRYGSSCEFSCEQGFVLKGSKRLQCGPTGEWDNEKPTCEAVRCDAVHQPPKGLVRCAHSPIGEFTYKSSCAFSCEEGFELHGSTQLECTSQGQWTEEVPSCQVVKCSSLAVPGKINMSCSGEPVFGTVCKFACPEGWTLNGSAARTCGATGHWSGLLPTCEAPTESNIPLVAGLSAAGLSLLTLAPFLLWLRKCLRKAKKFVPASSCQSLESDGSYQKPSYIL
Retinoic acid receptor RXR-alpha (Homo sapiens), sequence (P19793 whole entry, looked up, the tested form may be a part): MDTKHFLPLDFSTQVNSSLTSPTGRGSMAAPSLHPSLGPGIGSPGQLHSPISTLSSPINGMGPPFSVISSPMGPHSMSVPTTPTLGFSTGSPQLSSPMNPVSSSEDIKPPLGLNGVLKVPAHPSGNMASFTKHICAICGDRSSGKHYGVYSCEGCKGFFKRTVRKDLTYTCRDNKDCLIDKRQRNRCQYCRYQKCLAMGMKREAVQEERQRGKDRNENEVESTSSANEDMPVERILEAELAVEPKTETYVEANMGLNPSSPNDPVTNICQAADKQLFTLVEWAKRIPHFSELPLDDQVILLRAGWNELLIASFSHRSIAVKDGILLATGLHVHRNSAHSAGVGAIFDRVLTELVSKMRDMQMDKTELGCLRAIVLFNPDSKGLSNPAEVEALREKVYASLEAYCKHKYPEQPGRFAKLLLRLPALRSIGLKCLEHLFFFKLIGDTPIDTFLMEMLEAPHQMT
human Retinoid X Receptor beta (RXRb), RXRB (gene 6257), sequence (P28702 whole entry, looked up, the tested form may be a part): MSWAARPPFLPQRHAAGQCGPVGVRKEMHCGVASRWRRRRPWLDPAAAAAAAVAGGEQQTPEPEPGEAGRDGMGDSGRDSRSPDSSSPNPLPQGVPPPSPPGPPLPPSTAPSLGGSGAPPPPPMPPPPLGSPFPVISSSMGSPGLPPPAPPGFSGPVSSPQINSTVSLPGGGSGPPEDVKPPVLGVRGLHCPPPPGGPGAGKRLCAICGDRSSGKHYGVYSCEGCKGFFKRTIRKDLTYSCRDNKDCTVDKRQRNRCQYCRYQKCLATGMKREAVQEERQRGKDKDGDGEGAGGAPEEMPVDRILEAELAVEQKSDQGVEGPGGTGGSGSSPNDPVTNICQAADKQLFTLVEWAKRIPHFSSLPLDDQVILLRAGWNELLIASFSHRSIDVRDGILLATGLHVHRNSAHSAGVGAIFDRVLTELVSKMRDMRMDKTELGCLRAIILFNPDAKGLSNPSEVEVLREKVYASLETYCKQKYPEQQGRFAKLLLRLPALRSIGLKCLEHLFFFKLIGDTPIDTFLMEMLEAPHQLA

CCCCNC(=O)n1c(NC(=O)OC)nc2ccccc21
active: [5] 10 µM | [7] 13.7 µM | [12] 9.8 µM | [14] 14 µM | [17] 9.62 µM
inactive: [1] | [2] | [3] | [4] | [6] | [8] | [9] | [10] | [11] | [13] | [15] | [16]

CCOC(=O)C(Cl)Cc1cc(-n2nc(C)n(C(F)F)c2=O)c(F)cc1Cl (stereo not drawn)
active: [7] 9.55 µM
inactive: [3] | [4] | [5] | [6] | [8] | [9] | [10] | [11] | [12] | [13] | [14] | [15] | [16] | [17]

CCOc1cc(Oc2ccc(C(F)(F)F)cc2Cl)ccc1[N+](=O)[O-]
inactive: [3] | [4] | [5] | [8] | [9] | [12] | [13] | [14] | [17]
active: [6] 11.5 µM | [7] 3.32 µM | [18] 14.1 µM | [11] 7.63 µM | [15] 6.77 µM | [16] 4.94 µM

C=CCC1=C(C)C(OC(=O)C2C(C=C(C)C)C2(C)C)CC1=O (stereo not drawn)
inactive: [1] | [4] | [6] | [9] | [10] | [11] | [12] | [13] | [15] | [16] | [17]
active: [3] 30.3 µM [middle of 4 runs] | [5] 33.1 µM and 33.5 µM | [6] 21 µM and 34.3 µM | [7] 32.2 µM and 28 µM and 29.1 µM | [8] 32.3 µM [middle of 4 runs] | [9] 31.7 µM | [10] 105 µM | [11] 9.44 µM and 7.51 µM | [12] 39.4 µM and 39 µM | [13] 34.9 µM and 33 µM and 33.2 µM | [14] 32.7 µM [middle of 4 runs] | [17] 38.4 µM and 32.8 µM

Oc1ccccc1-c1ccccc1
inactive: [3] | [4] | [5] | [6] | [7] | [8] | [9] | [10] | [11] | [12] | [13] | [14] | [15] | [16] | [17] | [19]

Fc1ccc(Oc2ccnc3cc(Cl)cc(Cl)c23)cc1
active: [3] 32.3 µM | [4] 30.7 µM | [5] 30.4 µM | [6] 22.1 µM | [7] 25.1 µM | [8] 31.5 µM | [9] 31.2 µM | [11] 35.9 µM | [12] 29.4 µM | [13] 23 µM | [14] 30.8 µM | [15] 32.8 µM | [17] 32.1 µM
inactive: [2] | [16]

CCc1nn(C)c(C(=O)NCc2ccc(C(C)(C)C)cc2)c1Cl
inactive: [11] | [16] | [19]
active: [3] 20 µM | [4] 20 µM | [5] 28.4 µM | [6] 20 µM | [7] 17.3 µM | [8] 20 µM | [9] 34 µM | [12] 37.2 µM | [13] 26.9 µM | [14] 33.7 µM | [15] 30.2 µM | [17] 33 µM

N#Cc1cc(Br)c(O)c(Br)c1
inactive: [3] | [4] | [5] | [8] | [9] | [11] | [12] | [15] | [16]
active: [6] 14.3 µM | [7] 28 µM | [13] 16.5 µM | [14] 19 µM | [17] 16.9 µM

CCOC(=O)CC(SP(=S)(OC)OC)C(=O)OCC (stereo not drawn)
inactive: [3] | [4] | [5] | [6] | [8] | [9] | [10] | [18] | [11] | [12] | [13] | [14] | [15] | [16] | [17] | [19]
active: [7] 20 µM

CS/C(C)=N/OC(=O)N(C)SN(C)C(=O)O/N=C(\C)SC
active: [3] 30 µM | [5] 29.6 µM | [6] 29.3 µM | [7] 15.8 µM | [8] 29.7 µM | [9] 35.1 µM | [12] 11.9 µM | [13] 19.9 µM | [14] 29.6 µM | [15] 28.6 µM | [17] 26.8 µM
inactive: [1] | [4] | [11] | [16]

OC(c1ccc(Cl)cc1)(c1cncnc1)c1ccccc1Cl (stereo not drawn)
active: [6] 16.6 µM | [7] 10.8 µM | [12] 9.8 µM | [13] 23.9 µM | [17] 18.3 µM
inactive: [3] | [4] | [5] | [8] | [9] | [10] | [11] | [14] | [15] | [16] | [19]

— PubChem BioAssay (EPA / NIEHS)
